# 14-3-3g Raf – alters human 14-3-3 gamma binding to Raf peptide; P61981; FP, 14-3-3gamma / TMR-pS259-Raf peptide binding; inhibition, % at 40 µM; 160,000 compounds, 0.19% hits; AID 422; in the data active = inhibition above about 30%;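 also: 0% = protein plus tracer without compound and 100% = blank with tracer alone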
# Target sequence (P61981 whole entry, looked up): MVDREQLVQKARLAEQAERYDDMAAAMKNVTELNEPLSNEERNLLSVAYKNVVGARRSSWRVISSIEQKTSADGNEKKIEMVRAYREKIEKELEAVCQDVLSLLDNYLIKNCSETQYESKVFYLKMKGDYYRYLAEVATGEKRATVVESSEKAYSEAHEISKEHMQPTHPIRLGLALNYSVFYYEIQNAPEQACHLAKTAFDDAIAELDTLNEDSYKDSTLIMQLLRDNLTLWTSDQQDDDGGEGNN
# Active calls of the source: *; + = active, no number. This excerpt belongs to a sample that is enriched for hits.
SMILES,14-3-3g Raf
CCCCSc1nnc2c(n1)OC(c1ccccc1)Nc1ccccc1-2 (stereo not given),-3
O=c1c2ccccc2nc(SCc2ccccc2F)n1Cc1ccco1,-5
CCCCSc1nnc2c(n1)OC1(CCCC1)Nc1ccccc1-2,117*
CC1CCc2cc(F)ccc2N1C(=O)COc1ccccc1 (stereo not given),0
CCCSc1nnc2c(n1)OC(c1ccc(Cl)cc1)Nc1ccccc1-2 (stereo not given),-20
O=C(CCCc1ccccc1)N1N=C(c2ccc(Cl)cc2)CC1(O)C(F)(F)F (stereo not given),2
CSc1nnc2c3cc(F)ccc3n(Cc3ccccc3)c2n1,113*
O=C(C1CCC1)N1CCc2cc(S(=O)(=O)NCCN3CCCC3)ccc21,-1
COC(=O)C1=C(C(=O)OC)C(c2cccc([N+](=O)[O-])c2)c2sc(=O)[nH]c2S1 (stereo not given),34*
CCN1C(=O)c2cccc3c(S(=O)(=O)N4CCCC4)ccc1c23,8
CCc1ccc(NS(=O)(=O)c2ccc3[nH]cc(C(=O)NCc4ccc(C)cc4)c(=O)c3c2)cc1,-15
CN1CCN(C(=O)c2cc3c(n(-c4ccc(Cl)cc4)c2=O)CCCC3=O)CC1,-10
CCCC(=O)c1cn(CC(=O)OC)c2ccccc12,-4
O=C(C1CCC1)N1CCc2cc(S(=O)(=O)NCCCN3CCN(c4ccccc4F)CC3)ccc21,31*
COc1ccc(C2C(C(C)=O)N3c4ccccc4C=CC3C2(C#N)C#N)cc1 (stereo not given),-104
O=C(NCCc1ccc(Cl)cc1)C1CCN(c2nc3ccccc3o2)CC1,-2
CN1CCc2c(sc(/N=C/c3ccco3)c2C(N)=O)C1,48*
CCCCN(C)C(=O)c1c[nH]c2ccc(S(=O)(=O)N(C)c3ccccc3CC)cc2c1=O,-7
CCOc1ccc(Nc2cc(NCCCO)c([N+](=O)[O-])c3nonc23)cc1,-9
Cc1ccc(N=Cc2cc(-c3ccccc3)oc2S)c(C)c1,90*
NC(=O)c1c(NC(=O)c2ccc(Cl)cc2)sc2c1CCCC2,40*
CSc1nnc2c(n1)OC(c1ccc(Br)s1)Nc1ccccc1-2 (stereo not given),-18
CCOC(=O)Cc1ccc(NCc2cccs2)cc1,-3
CN1CCc2c(sc(/N=C/c3cccs3)c2C(N)=O)C1,-37
COc1ccc(N2C(=O)C3C4C=CC(C3C2=O)C2C3C(=O)N(c5ccc(OC)cc5)C(=O)C3C42)cc1 (stereo not given),-1
SMILES,14-3-3g Raf
O=C(C1CCC1)N1CCc2cc(S(=O)(=O)NCCCN3CCCCC3)ccc21,-6
COc1ccc(-c2cc(C(F)(F)F)n3nc(C(=O)Nc4ccc(OC)cc4OC)cc3n2)cc1,4
CC(=O)N1CCc2cc(S(=O)(=O)NCCCN3CCN(C)CC3)ccc21,-7
COc1ccc(CNc2nccs2)c(O)c1,-13
O=C(Nc1ccccc1)Nc1nnc(Cc2ccc(Cl)cc2)s1,6
CSc1nnc2c(n1)OC(C1CC=C(C)CC1C)Nc1ccc(Br)cc1-2 (stereo not given),-156
COc1cc(C2CC(=O)C3=C(C2)Nc2ccccc2NC3c2ccccc2[N+](=O)[O-])cc(OC)c1OC (stereo not given),-7
O=C1c2ccccc2-c2onc3ccc(NCCCn4ccnc4)c1c23,2
CC1=CC(C#N)(C#N)C(C#N)(C#N)C(c2ccccc2)N1 (stereo not given),73*
O=C1C2C3C=CC(C2C(=O)N1c1ccccc1)C1C2C(=O)N(c4ccccc4)C(=O)C2C31 (stereo not given),-3
COc1ccc(NC(=O)c2ccccc2OC(C)=O)c([N+](=O)[O-])c1,-5
CCSc1nc(SCC)c2c3c(sc2n1)CCC3,-13
CCc1ccc(S(=O)(=O)N=C2C=C(Nc3ccccc3)C(=O)c3ccccc32)cc1,-93
Cc1ccc(C(C)C)c(OCC(=O)Nc2ccc(C)c(C)c2)c1,-11
CCCCCCSc1nnc2c(n1)OC(c1cccnc1)Nc1ccccc1-2 (stereo not given),68*
COc1ccc(CNc2nc(SCC(=O)N3CCN(c4ccccc4)CC3)nc3ccccc23)cc1,7
COc1cc(C2CC(=O)C3=C(C2)Nc2ccccc2NC3c2ccc(C(C)C)cc2)cc(OC)c1OC (stereo not given),-1
O=C1c2ccccc2C(=O)c2cc(Br)ccc21,-6
CCc1c(C)nc2nc(CC(=O)O)[nH]n2c1=O,-5
COc1ccc(NS(=O)(=O)c2ccc(Cl)c(C(=O)O)c2)cc1,-11
O=C(Cn1c(=O)n(-c2ccc(Cl)cc2)c(=O)c2c3c(sc21)CCC3)N1CCCC1,-2
CC1(C)CC(=O)C2=C(C1)Nc1cccnc1NC2c1ccccc1[N+](=O)[O-] (stereo not given),-7
Cc1c(C(=O)Nc2cccc(C(F)(F)F)c2)cccc1[N+](=O)[O-],-3
C=CCSc1nnc2c(n1)OC(c1ccc(C)cc1)Nc1ccccc1-2 (stereo not given),33*
O=C(Nn1cnnc1)C(Sc1ccccc1)c1ccccc1 (stereo not given),1
SMILES,14-3-3g Raf
COc1ccc(S(=O)(=O)NCCC(=O)NCc2cccnc2)cc1,56*
O=C1c2ccccc2C(=O)c2c(NCCOCCO)cccc21,-216
CCOC(=O)Cc1c(C)nc2c(C#N)cnn2c1C,-4
CN1C(=S)SC(N(O)C(=O)Nc2ccccc2)C1(C)C (stereo not given),43*
Cc1ccc2cc3cc(C(=O)NCCCN4CCC(C)CC4)oc3nc2c1,6
CC(C)(C)c1ccc(OCC(=O)N2N=C3CCCCCC3C2(O)C(F)(F)F)cc1 (stereo not given),0
COc1cc2c(=O)n(-c3ccc(C)cc3)c(=O)n(CC(=O)Nc3cc(C)[nH]n3)c2cc1OC,4
COc1ccc(OC)c2[nH]c(=O)c(CCNC(=O)c3ccc(C(F)(F)F)cc3)cc12,-7
C=CCC1C=CCC(CC=C)N1C(=O)C(F)(F)F (stereo not given),1
CCCCSc1nnc2c(n1)OC(c1cccc(OCC)c1OC)Nc1ccccc1-2 (stereo not given),70*
c1ccc(Cn2c(CSc3ncnc4ccccc34)nc3ccccc32)cc1,-3
Cc1ccc2c(=O)cc(-c3cccc([N+](=O)[O-])c3)oc2c1,-14
CCSc1nnc2c(n1)OC(c1ccc(CC)cc1)Nc1ccccc1-2 (stereo not given),18
O=C(c1cccc(Cl)c1)N1CCCC(C(=O)N2CCc3ccccc3C2)C1 (stereo not given),-1
CCN(CC)c1ccc2cc(C(=O)Nc3ccc(C)cc3)c(=O)oc2c1,-9
COc1cc(C)c(C)cc1S(=O)(=O)N1CCCCC1c1cccnc1 (stereo not given),31*
COc1ccc(C2C=C(c3ccc(F)cc3)Nc3ncnn32)cc1 (stereo not given),-16
Cc1ccc(C)c(Nc2ccc3nonc3c2[N+](=O)[O-])c1,-10
O=C(Nc1cccc(C(F)(F)F)c1)c1ccc(NC(=O)c2cccc(Br)c2)cc1,-15
Cc1c(C(=O)N2CCCC2)oc2ccc(S(=O)(=O)N(C)C3CCCCC3)cc12,-11
Cc1cccc(-c2nc3ccccc3c(=O)[nH]2)c1,-47
O=C(O)c1cc(N2Cc3ccccc3C2)ccc1O,81*
CC(=O)N(C1CCCC1)C1CC(=O)N(c2ccc(Cl)cc2)C1=O (stereo not given),-11
COC(=O)Cn1nc2c3c(cccc31)C(=O)c1ccccc1-2,-11
C#CCNc1ccccc1-c1nc2ccccc2[nH]c1=O,5
COc1ccccc1-n1nnnc1SCc1cc2c(cc1Br)OCO2,50*

# Screens from PubChem.
